Compounds without any hit were thinned out: in the full panel of roughly 79,000, 15% have a hit. A number with no mark means an inactive call. The source made the active and inactive calls. No stated cut-off is given here; in the data, active means growth inhibition above about 70%; inactive means the rest.
Columns and labels:
[1] = NCI Yeast Anticancer Drug Screen. Data for the wt1 strain (AID 149);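 further: 0% = growth of vehicle-treated wt1 cultures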; details: S. cerevisiae wt1 strain (SPY 50644) growth inhibition, active compounds read high
Procedure, shortened: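 Readout: yeast growth inhibition, normalised to vehicle controls, in the wt1 strain exposed to test compounds.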

[2] = NCI Yeast Anticancer Drug Screen. Data for the rad50EPP+ strain (AID 151);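 further: 0% = growth of vehicle-treated control cultures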; details: S. cerevisiae rad50 mutant strain, active compounds read high
Procedure, shortened: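 Yeast strain carrying rad50 alteration (rad50EPP+) exposed to compounds; growth inhibition measured relative to vehicle-treated controls.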

[3] = NCI Yeast Anticancer Drug Screen. Data for the mgt1 strain (AID 153); details: S. cerevisiae mgt1 mutant growth inhibition, active compounds read high
Procedure, shortened: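 Yeast mgt1 strain (DNA repair/cell-cycle alteration panel) exposed to compounds; growth inhibition measured relative to vehicle-treated controls.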

[4] = NCI Yeast Anticancer Drug Screen. Data for the rad50 strain (AID 155);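 further: 0% = growth of vehicle-only cultures of the same strain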; details: S. cerevisiae rad50 strain growth inhibition, active compounds read high
Procedure, shortened: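 Compounds were tested on a yeast strain with an engineered DNA damage repair alteration; the reported value is growth inhibition normalised to vehicle treatment.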

[5] = NCI Yeast Anticancer Drug Screen. Data for the mec2-1 strain (AID 157); details: S. cerevisiae mec2-1 strain, active compounds read high
Procedure, shortened: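 mec2-1 yeast strain, carrying an alteration in DNA damage repair or cell cycle control, was exposed to compounds; growth inhibition was measured relative to vehicle-treated controls.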

[6] = NCI Yeast Anticancer Drug Screen. Data for the rad14 strain (AID 159);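 further: 0% = growth of vehicle-treated control cultures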; details: S. cerevisiae rad14 strain growth inhibition, active compounds read high
Procedure, shortened: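 Compound-treated yeast with a defined DNA-repair lesion; growth inhibition normalised to vehicle-treated cultures.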

[7] = NCI Yeast Anticancer Drug Screen. Data for the sgs1 mgt1 strain (AID 161);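 further: 0% = growth of cultures given vehicle only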; details: S. cerevisiae sgs1 mgt1 strain, active compounds read high
Procedure, shortened: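 Percent growth inhibition was derived by comparing compound-exposed mutant yeast with vehicle-exposed cultures. The strain carries alterations in DNA damage repair.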

[8] = NCI Yeast Anticancer Drug Screen. Data for the CLN2oe strain (AID 163);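 further: 0% = growth of vehicle-only control cultures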; details: S. cerevisiae CLN2oe strain, active compounds read high
Procedure, shortened: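 Yeast cells carrying a defined cell-cycle control alteration were exposed to test compounds. Growth inhibition was scored against vehicle-treated control cultures.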

[9] = NCI Yeast Anticancer Drug Screen. Data for the cln2 rad14 strain (AID 165);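 further: 0% = growth equal to vehicle treated cultures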; details: S. cerevisiae cln2 rad14 strain, active compounds read high
Procedure, shortened: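 Yeast carrying cln2 and rad14 alterations (cell cycle control and DNA damage repair) were exposed to compounds. Growth inhibition was measured against vehicle-treated controls.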

[10] = NCI Yeast Anticancer Drug Screen. Data for the bub3 strain (AID 167); details: S. cerevisiae bub3 mutant strain, active compounds read high
Procedure, shortened: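 Growth of a checkpoint-deficient yeast mutant is measured after compound exposure. Values represent inhibition relative to vehicle.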

[11] = NCI Yeast Anticancer Drug Screen. Data for the wt2 strain (AID 169);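 further: 0% = growth of vehicle-treated yeast cultures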; details: S. cerevisiae wt2 strain growth inhibition, active compounds read high
Procedure, shortened: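 Yeast cells were exposed to test compounds, and growth inhibition was measured relative to vehicle-treated controls.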

[12] = NCI Yeast Anticancer Drug Screen. Data for the mlh1 strain (AID 171);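 further: 0% = growth of vehicle-treated control cultures of the same strain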; details: S. cerevisiae mlh1 strain growth inhibition, active compounds read high
Procedure, shortened: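 Yeast carrying a defined genetic alteration in DNA damage repair or cell cycle control were exposed to test compounds. Growth inhibition was measured relative to vehicle-treated controls.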

[13] = NCI Yeast Anticancer Drug Screen. Data for the sgs1 strain (AID 173);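 further: 0% = growth of vehicle-only control cultures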; details: S. cerevisiae sgs1 mutant, active compounds read high
Procedure, shortened: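 Yeast mutant strains carrying defined defects in DNA damage repair or cell cycle control were exposed to test compounds. Growth inhibition was scored against vehicle-treated controls.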

[14] = NCI Yeast Anticancer Drug Screen. Data for the mlh1 rad18 strain (AID 175); details: S. cerevisiae mlh1 rad18 strain growth inhibition, active compounds read high
Procedure, shortened: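 Growth inhibition of the yeast strain was measured after compound exposure and expressed relative to vehicle-treated controls. The strain carries defined defects in DNA damage repair.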

[15] = NCI Yeast Anticancer Drug Screen. Data for the rad18 strain (AID 177); details: S. cerevisiae rad18 mutant growth inhibition, active compounds read high
Procedure, shortened: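 Yeast carrying a defined DNA damage repair alteration were exposed to compounds. Growth inhibition was expressed relative to vehicle-treated controls.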

[16] = at 5.0 µM (retest, dose inferred, filed as 0.5)
[17] = at 50.0 µM (retest, dose inferred, filed as 5.0)

## CC(O)CN1C(=O)c2cccc3cc([N+](=O)[O-])cc(c23)C1=O (stereo unspecified)
[1]; at 1.2 µM
  growth inhibition: -7%
[1]; at 3.7 µM
  growth inhibition: 5%
[1]; at 11.0 µM
  growth inhibition: 1%
[1]; at 33.0 µM
  growth inhibition: -3%
[1]; at 100.0 µM
  growth inhibition: 0%
[2]; at 1.2 µM
  growth inhibition: 10%
[2]; at 3.7 µM
  growth inhibition: 8%
[2]; at 11.0 µM
  growth inhibition: 18%
[2]; at 33.0 µM
  growth inhibition: 55%
[2]; at 100.0 µM
  growth inhibition: 60%
[3]; at 1.2 µM
  growth inhibition: -23%
[3]; at 3.7 µM
  growth inhibition: 4%
[3]; at 11.0 µM
  growth inhibition: 6%
[3]; at 33.0 µM
  growth inhibition: 15%
[3]; at 100.0 µM
  growth inhibition: 23%
[4]; at 1.2 µM
  growth inhibition: -2%
[4]; at 3.7 µM
  growth inhibition: 27%
[4]; [16]
  growth inhibition: 56%
[4]; at 11.0 µM
  growth inhibition: 75% (active)
[4]; at 33.0 µM
  growth inhibition: 88% (active)
[4]; [17]
  growth inhibition: 78% (active)
[4]; at 50.0 µM
  growth inhibition: 50.9%
[4]; at 100.0 µM
  growth inhibition: 91% (active)
[5]; at 1.2 µM
  growth inhibition: -17%
[5]; at 3.7 µM
  growth inhibition: -11%
[5]; [16]
  growth inhibition: -16%
[5]; at 11.0 µM
  growth inhibition: 2%
[5]; at 33.0 µM
  growth inhibition: 34%
[5]; [17]
  growth inhibition: 65%
[5]; at 50.0 µM
  growth inhibition: 67.4%
[5]; at 100.0 µM
  growth inhibition: 42%
[6]; at 1.2 µM
  growth inhibition: 2%
[6]; at 3.7 µM
  growth inhibition: 12%
[6]; at 11.0 µM
  growth inhibition: 14%
[6]; at 33.0 µM
  growth inhibition: 19%
[6]; at 100.0 µM
  growth inhibition: 21%
[7]; [16]
  growth inhibition: -13%
[7]; [17]
  growth inhibition: 15%
[7]; at 50.0 µM
  growth inhibition: 58%
[8]; at 1.2 µM
  growth inhibition: 20%
[8]; at 3.7 µM
  growth inhibition: 0%
[8]; at 11.0 µM
  growth inhibition: -2%
[8]; at 33.0 µM
  growth inhibition: -5%
[8]; at 100.0 µM
  growth inhibition: -5%
[9]; [16]
  growth inhibition: 5%
[9]; [17]
  growth inhibition: 33%
[9]; at 50.0 µM
  growth inhibition: 13.4%
[10]; at 1.2 µM
  growth inhibition: -8%
[10]; at 3.7 µM
  growth inhibition: -6%
[10]; [16]
  growth inhibition: 8%
[10]; at 11.0 µM
  growth inhibition: -11%
[10]; at 33.0 µM
  growth inhibition: -21%
[10]; [17]
  growth inhibition: 32%
[10]; at 50.0 µM
  growth inhibition: 39.4%
[10]; at 100.0 µM
  growth inhibition: -30%
[11]; at 1.2 µM
  growth inhibition: -27%
[11]; at 3.7 µM
  growth inhibition: -18%
[11]; at 11.0 µM
  growth inhibition: -13%
[11]; at 33.0 µM
  growth inhibition: -12%
[11]; at 100.0 µM
  growth inhibition: 2%
[12]; at 1.2 µM
  growth inhibition: 5%
[12]; at 3.7 µM
  growth inhibition: 4%
[12]; at 11.0 µM
  growth inhibition: 14%
[12]; at 33.0 µM
  growth inhibition: 50%
[12]; at 100.0 µM
  growth inhibition: 47%
[13]; at 1.2 µM
  growth inhibition: -6%
[13]; at 3.7 µM
  growth inhibition: -15%
[13]; at 11.0 µM
  growth inhibition: 6%
[13]; at 33.0 µM
  growth inhibition: 15%
[13]; at 100.0 µM
  growth inhibition: 30%
[14]; [16]
  growth inhibition: 25%
[14]; [17]
  growth inhibition: 73% (active)
[14]; at 50.0 µM
  growth inhibition: 83.3% (active)
[15]; at 1.2 µM
  growth inhibition: -11%
[15]; at 3.7 µM
  growth inhibition: 2%
[15]; at 11.0 µM
  growth inhibition: 9%
[15]; at 33.0 µM
  growth inhibition: 67%
[15]; at 100.0 µM
  growth inhibition: 88% (active)

## CSc1ccc2c(c1)C(N1CCN(C)CC1)Cc1ccccc1S2 (stereo unspecified)
[1]; at 1.2 µM
  growth inhibition: -58%
[1]; at 3.7 µM
  growth inhibition: -61%
[1]; at 11.0 µM
  growth inhibition: -57%
[1]; at 33.0 µM
  growth inhibition: -6%
[1]; at 100.0 µM
  growth inhibition: 99% (active)
[2]; at 1.2 µM
  growth inhibition: -27%
[2]; at 3.7 µM
  growth inhibition: -45%
[2]; at 11.0 µM
  growth inhibition: -37%
[2]; at 33.0 µM
  growth inhibition: -4%
[2]; at 100.0 µM
  growth inhibition: 91% (active)
[3]; at 1.2 µM
  growth inhibition: -33%
[3]; at 3.7 µM
  growth inhibition: -31%
[3]; at 11.0 µM
  growth inhibition: -49%
[3]; at 33.0 µM
  growth inhibition: 74% (active)
[3]; at 100.0 µM
  growth inhibition: 99% (active)
[4]; at 1.2 µM
  growth inhibition: -34%
[4]; at 3.7 µM
  growth inhibition: -47%
[4]; [16]
  growth inhibition: 28%
[4]; at 11.0 µM
  growth inhibition: -25%
[4]; at 33.0 µM
  growth inhibition: 76% (active)
[4]; [17]
  growth inhibition: 67%
[4]; at 50.0 µM
  growth inhibition: 88.1% (active)
[4]; at 100.0 µM
  growth inhibition: 98% (active)
[5]; at 1.2 µM
  growth inhibition: -75%
[5]; at 3.7 µM
  growth inhibition: -83%
[5]; [16]
  growth inhibition: 15%
[5]; at 11.0 µM
  growth inhibition: -4%
[5]; at 33.0 µM
  growth inhibition: 83% (active)
[5]; [17]
  growth inhibition: 78% (active)
[5]; at 50.0 µM
  growth inhibition: 78.6% (active)
[5]; at 100.0 µM
  growth inhibition: 99% (active)
[6]; at 1.2 µM
  growth inhibition: -55%
[6]; at 3.7 µM
  growth inhibition: -36%
[6]; at 11.0 µM
  growth inhibition: 5%
[6]; at 33.0 µM
  growth inhibition: 98% (active)
[6]; at 100.0 µM
  growth inhibition: 99% (active)
[7]; [16]
  growth inhibition: 98% (active)
[7]; [17]
  growth inhibition: 86% (active)
[7]; at 50.0 µM
  growth inhibition: 84.2% (active)
[8]; at 1.2 µM
  growth inhibition: -17%
[8]; at 3.7 µM
  growth inhibition: 5%
[8]; at 11.0 µM
  growth inhibition: 13%
[8]; at 33.0 µM
  growth inhibition: 52%
[8]; at 100.0 µM
  growth inhibition: 99% (active)
[9]; [16]
  growth inhibition: 91% (active)
[9]; [17]
  growth inhibition: 88% (active)
[9]; at 50.0 µM
  growth inhibition: 76% (active)
[10]; at 1.2 µM
  growth inhibition: -68%
[10]; at 3.7 µM
  growth inhibition: -46%
[10]; [16]
  growth inhibition: 98% (active)
[10]; at 11.0 µM
  growth inhibition: 14%
[10]; at 33.0 µM
  growth inhibition: 91% (active)
[10]; [17]
  growth inhibition: 86% (active)
[10]; at 50.0 µM
  growth inhibition: 81.7% (active)
[10]; at 100.0 µM
  growth inhibition: 98% (active)
[11]; at 1.2 µM
  growth inhibition: -59%
[11]; at 3.7 µM
  growth inhibition: -35%
[11]; at 11.0 µM
  growth inhibition: -46%
[11]; at 33.0 µM
  growth inhibition: 6%
[11]; at 100.0 µM
  growth inhibition: 99% (active)
[12]; at 1.2 µM
  growth inhibition: -67%
[12]; at 3.7 µM
  growth inhibition: -68%
[12]; at 11.0 µM
  growth inhibition: -37%
[12]; at 33.0 µM
  growth inhibition: 88% (active)
[12]; at 100.0 µM
  growth inhibition: 98% (active)
[13]; at 1.2 µM
  growth inhibition: -34%
[13]; at 3.7 µM
  growth inhibition: -84%
[13]; at 11.0 µM
  growth inhibition: -27%
[13]; at 33.0 µM
  growth inhibition: 70% (active)
[13]; at 100.0 µM
  growth inhibition: 98% (active)
[14]; [16]
  growth inhibition: 35%
[14]; [17]
  growth inhibition: 89% (active)
[14]; at 50.0 µM
  growth inhibition: 92.8% (active)
[15]; at 1.2 µM
  growth inhibition: -44%
[15]; at 3.7 µM
  growth inhibition: -72%
[15]; at 11.0 µM
  growth inhibition: -44%
[15]; at 33.0 µM
  growth inhibition: 75% (active)
[15]; at 100.0 µM
  growth inhibition: 98% (active)
